Screening data as filed in PubChem.
Compounds with a hit are over-represented: about 4% of the library has one in this group of screens.
Gli-Sufu block – Gli-Sufu pathway antagonists, primary screen, luciferase luminescence, Sufu-KO-LIGHT cells, uHTS; Sufu-KO-LIGHT fibroblasts, Gli luciferase reporter luminescence; inhibition, % at 5 µM; actives 0.74% (n = 340,000);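 active means inhibition above about 55%, limit read from the data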
Beta cell apopt – inhibitors of cytokine-induced beta cell apoptosis, primary screen, luminescence; actives 0.8% (n = 300,000); INS-1E cytokine-induced death, ATP luminescence, 48 h; percent of positive-control rescue, neutral wells zero; protection from apoptosis, % (no concentration beside the values);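 active means Every replicate reaches about 75%, or at least half do and their mean reaches it too, limit read from the data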;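 further: higher means more ATP so stronger rescue from cytokine killing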
Mdm2-MdmX inh – inhibitors of human Mdm2-MdmX association, primary screen, cell-based, luminescence, split luciferase, SaOS-2, uHTS; Protein Mdm4 (Homo sapiens) + E3 ubiquitin-protein ligase Mdm2 (Homo sapiens), …; SaOS-2 split-luciferase Mdm2/MdmX complementation; inhibition, % at 8 µM; actives 3% (n = 330,000);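 active means inhibition of at least 50% at 8 µM in the primary screen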
Target sequence (O15151 whole entry, looked up): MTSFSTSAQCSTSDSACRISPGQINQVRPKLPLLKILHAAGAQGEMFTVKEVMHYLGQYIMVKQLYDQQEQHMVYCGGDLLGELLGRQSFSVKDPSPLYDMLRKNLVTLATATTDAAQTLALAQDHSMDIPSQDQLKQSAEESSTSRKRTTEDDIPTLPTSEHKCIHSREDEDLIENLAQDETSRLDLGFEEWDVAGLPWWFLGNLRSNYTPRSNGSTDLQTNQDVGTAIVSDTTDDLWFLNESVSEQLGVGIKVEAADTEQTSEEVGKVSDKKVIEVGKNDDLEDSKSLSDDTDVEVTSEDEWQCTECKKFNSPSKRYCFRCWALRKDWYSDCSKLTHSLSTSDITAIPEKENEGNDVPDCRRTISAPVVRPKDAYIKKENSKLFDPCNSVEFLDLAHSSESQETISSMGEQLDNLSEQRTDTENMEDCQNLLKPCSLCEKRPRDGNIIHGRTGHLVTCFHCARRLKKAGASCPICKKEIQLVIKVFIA
Target sequence (Q00987 whole entry, looked up): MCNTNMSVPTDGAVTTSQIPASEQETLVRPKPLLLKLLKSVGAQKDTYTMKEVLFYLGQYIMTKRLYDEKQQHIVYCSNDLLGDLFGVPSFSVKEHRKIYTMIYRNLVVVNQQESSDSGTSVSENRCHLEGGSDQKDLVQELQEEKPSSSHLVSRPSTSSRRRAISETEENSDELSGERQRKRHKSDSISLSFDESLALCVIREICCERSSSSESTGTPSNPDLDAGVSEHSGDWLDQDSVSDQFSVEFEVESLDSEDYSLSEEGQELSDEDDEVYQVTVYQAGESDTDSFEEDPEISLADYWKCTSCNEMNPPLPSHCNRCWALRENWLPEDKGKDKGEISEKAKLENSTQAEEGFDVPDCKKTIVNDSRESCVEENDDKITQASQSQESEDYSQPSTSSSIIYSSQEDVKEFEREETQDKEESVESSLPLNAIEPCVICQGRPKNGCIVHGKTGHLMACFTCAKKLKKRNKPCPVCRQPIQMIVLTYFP
Shn3 inh set2 – reduction of Shn3 3'UTR firefly luciferase signal, primary screen, Schnurri-3 inhibitor project, cell-based, Clone20 osteoblasts, set 2; Clone20 osteoblast Shn3 3'UTR firefly luciferase, 24 h; inhibition, % at 12.5 µM; actives 0.52% (n = 360,000);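 active means mean inhibition of at least 75% with every replicate also reaching 75%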
CSC inhib – cancer stem cell viability inhibitors, primary screen, luminescence. actives 1.1% (n = 300,000). cancer stem cell-like cells viability. inhibition, % at 7.5 µM; in the data active means inhibition above about 75%; tested in HMLE shEcad cells
PAX8 reporter – inhibitors of PAX8-driven TPO luciferase reporter, primary screen, RMG-I cells, single concentration; inhibition, % at 12.6 µM; AID 652154, 2013; SteadyGlo, 24 h; actives 1.2% (n = 360,000);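 active means mean replicate inhibition at least 60% with every replicate also reaching 60%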;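 further: luciferase light reporting Pax8 driven TPO promoter activity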
Large screens that a line does not name were inactive.

Cc1ccc2c(c1)c1c3n2CCN(CC(N)=O)C3CCC1 (stereo not drawn)	PAX8 reporter 97
C[C@@H]1CN([C@@H](C)CO)C(=O)Cc2cc(N(C)C)ccc2O[C@H]1CN(C)Cc1ccc(Cl)c(Cl)c1	PAX8 reporter 71 (no result: Gli-Sufu block, Beta cell apopt, Mdm2-MdmX inh, Shn3 inh set2, CSC inhib)
O=[N+]([O-])c1ccc2[nH]c3nc4ccccc4nc3c2c1	Gli-Sufu block 57
COC(=O)C(C(=O)OC)C(CC(=O)c1ccc(C)cc1)c1cc(OC)c(OC)c(OC)c1 (stereo not drawn)	none
CC(=O)Nc1ccc(S(=O)(=O)NC2=C(N3CCN(c4ccc(F)cc4)CC3)C(=O)c3ccccc3C2=O)cc1	Beta cell apopt 85
CO[C@H]1CN(C)C(=O)c2cc(NS(=O)(=O)Cc3ccccc3)ccc2OC[C@@H](C)NC[C@H]1C	none (no result: Gli-Sufu block, Beta cell apopt, Mdm2-MdmX inh, Shn3 inh set2, CSC inhib)
CCC(C)[C@H]1CNC(=S)N1CCc1cc(C(F)(F)F)cc(C(F)(F)F)c1 (stereo partly drawn)	Shn3 inh set2 97
C[C@@H]1CCCCO[C@H](CN(C)Cc2ccncc2)[C@@H](C)CN([C@@H](C)CO)C(=O)c2cc(NS(=O)(=O)c3ccc(F)cc3)ccc2O1	none (no result: Gli-Sufu block, Beta cell apopt, Mdm2-MdmX inh, Shn3 inh set2, CSC inhib)
Cc1ccc(C)c(NC(=O)CSc2ncnc3nc[nH]c23)c1	none (no result: PAX8 reporter)
CC(=O)N1c2ccc(S(=O)(=O)N3CCC(C(=O)Nc4cccc(C(F)(F)F)c4)CC3)cc2CC1C (stereo not drawn)	Shn3 inh set2 93
COc1ccc(OC)c(N(CCN2C(=O)c3ccccc3C2=O)C(=O)CCl)c1	PAX8 reporter 103.8 (no result: Gli-Sufu block, Beta cell apopt, Mdm2-MdmX inh, CSC inhib)
CC(=O)Nc1ccc(NC(=O)Nc2cccc(C)c2C)cc1	none
COc1ccc(S(=O)(=O)Nc2ccc3c(c2)C(=O)N([C@H](C)CO)C[C@H](C)[C@H](CN(C)S(=O)(=O)c2ccc(C)cc2)OCCCC[C@H](C)O3)cc1	PAX8 reporter 71.8 (no result: Gli-Sufu block, Beta cell apopt, Mdm2-MdmX inh, Shn3 inh set2, CSC inhib)
COc1ccc(-c2oc(=O)c3cc(OC)c(OC)cc3c2C#CC2(O)CCCCC2)cc1	none
CN(C)C(=O)C[C@@H]1CC[C@H]2[C@@H](COc3ccc(NC(=O)c4cnccn4)cc3C(=O)N2C)O1	none (no result: Gli-Sufu block, Beta cell apopt, Mdm2-MdmX inh, Shn3 inh set2, CSC inhib)
CCOC(=O)C1=C(C)NC(SCC(=O)O)=C(C#N)C1c1ccco1 (stereo not drawn)	none (no result: CSC inhib, PAX8 reporter)
CC(C)NC(=O)N1C[C@@H]2[C@H](c3ccccc31)[C@H](CO)N2C(=O)c1cccnc1	none (no result: Gli-Sufu block, Beta cell apopt, Mdm2-MdmX inh, Shn3 inh set2, CSC inhib)
CCOC(=O)c1sc(NC(=O)/C=C/c2ccccc2)nc1C	none
O=C(C[C@H]1CC[C@H]2[C@@H](COC[C@H](O)CN2C(=O)c2ccccc2)O1)N1CCOCC1	none (no result: Gli-Sufu block, Beta cell apopt, Mdm2-MdmX inh, Shn3 inh set2, CSC inhib)
Cc1cc(C)nc(N/N=C/c2cccc3ccccc23)n1	PAX8 reporter 82.2
CCC(=O)N1CCC2(CC1)CN(C(=O)c1cnccn1)[C@@H](CO)c1c2c2ccc(OC)cc2n1C	none (no result: Gli-Sufu block, Beta cell apopt, Mdm2-MdmX inh, Shn3 inh set2, CSC inhib)
COC(=O)c1sc2ccccc2c1NC(=O)c1ccc(S(=O)(=O)N2CC(C)CC(C)C2)cc1 (stereo not drawn)	none (no result: CSC inhib)
NC1=C(Br)C(=O)c2ncccc2C1=O	Gli-Sufu block 85, Shn3 inh set2 97, PAX8 reporter 131 (no result: Beta cell apopt, Mdm2-MdmX inh, CSC inhib)
CCCNC(=O)c1c(N)n(-c2cccc(OC)c2)c2nc3ccccc3nc12	Beta cell apopt 103.6 (no result: PAX8 reporter)
C[C@H](CO)N1C[C@H](C)[C@H](CN(C)C(=O)c2cccnc2)Oc2ncc(-c3ccc(C#N)cc3)cc2C1=O	none (no result: Gli-Sufu block, Beta cell apopt, Mdm2-MdmX inh, Shn3 inh set2, CSC inhib)
O=C(Nc1ncc(Cc2cccc([N+](=O)[O-])c2)s1)c1ccco1	CSC inhib 97.1
C[C@@H]1CCCCO[C@H](CN(C)C)[C@@H](C)CN([C@H](C)CO)C(=O)c2cc(NC(=O)Nc3ccccc3)ccc2O1	none (no result: Gli-Sufu block, Beta cell apopt, Mdm2-MdmX inh, Shn3 inh set2, CSC inhib)
CC(=O)C1=C(C)NC(SCC(=O)c2ccc(Cl)c(Cl)c2)=C(C#N)C1c1ccco1 (stereo not drawn)	Beta cell apopt 100.2, CSC inhib 156.7 (no result: PAX8 reporter)
Nc1ccn([C@@H]2O[C@H](CO)[C@@H](O)[C@@H]2O)c(=O)n1	none (no result: Mdm2-MdmX inh)
C[C@H](CO)N1C[C@H](C)[C@@H](CN(C)Cc2ccc(Cl)c(Cl)c2)Oc2ccc(N(C)C)cc2CC1=O	PAX8 reporter 75 (no result: Gli-Sufu block, Beta cell apopt, Mdm2-MdmX inh, Shn3 inh set2, CSC inhib)
